Binding signal data for 38 sequences are collected here from paper PMC3795721, “Screening for Protein-DNA Interactions by Automatable DNA-Protein Interaction ELISA”.

Sequence of AT4G31550 (Q9SV15 228-325): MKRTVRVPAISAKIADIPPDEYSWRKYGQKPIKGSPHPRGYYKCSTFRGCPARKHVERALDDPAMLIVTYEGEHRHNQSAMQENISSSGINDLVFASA

This test addresses AT4G31550 (Arabidopsis thaliana, UniProt Q9SV15 228-325). Put plainly: DPI-ELISA; DPI-ELISA, streptavidin 384-well plate, 1-2 pmol biotinylated dsDNA per well, crude native E. coli extract, anti-His detection; buffer as in Brand et al. [46],; high values mean tight binding. The following applies: tags: C-terminal His (pET-DEST42); label: 5' biotin on forward strand; dsDNA, one strand shown.
Regarding AAAAAATATGGCACTCGCCGCACATCAAAA, the binding signal amounted to 0.755 ± 0.191 absorbance.

The sequence AAAAAATGGTACTCAGAGTTATAGACAAAA registered a binding signal of 0.66 ± 0.141 absorbance.

AAAAAATACATTTGACTTTGGGTTTCAAAA showed a binding signal of 3.4 ± 0.297 absorbance.

AAAAAATTGTGCCTCTGCCCTCGCCTAAAA registered a binding signal of 0.62 ± 0.127 absorbance.

Regarding AAAAAAGGGCCCACTATCGACGTCAAAA, the binding signal is 0.605 ± 0.134 absorbance.

In the case of AAAAAATTGGCACACATGATCTCGGGAAAA, the binding signal was determined as 0.56 ± 0.113 absorbance.

Sequence AAAAAAGAGAATTGTCAGTGCCCAACAAAA had a binding signal of 0.705 ± 0.106 absorbance.

Sequence AAAAAAGGGGTCCTTTTCCAATGTCTAAAA yielded a binding signal of 0.605 ± 0.0495 absorbance.

In the case of AAAAAACGCCTTATGCCTCCCGCTCGAAAA, the binding signal was 0.675 ± 0.0354 absorbance.

In turn, AAAAAAGCGTAAGCCTTGACAGTCGTAAAA returned a binding signal of 0.725 ± 0.106 absorbance.

AAAAAAGGCTTCCACTTTGAGTTTGCAAAA: the binding signal was found to be 0.57 ± 0.099 absorbance.

For the sequence AAAAAAAGTTCCAGGTCCGATGCTCAAAAA, the binding signal was 0.805 ± 0.318 absorbance.

Turning to AAAAAAAACGTCTGGCGGGGTTGAGAAAAA, the binding signal amounted to 0.65 ± 0.113 absorbance.

AAAAAAGGCTGTGGCCAATGTTCGTAAAAA gave a binding signal of 0.55 ± 0.0566 absorbance.

As to AAAAAATTCAGAGCTTCGAGGTTCCGAAAA, the binding signal was 0.66 ± 0.0707 absorbance.

The sequence AAAAAAAGTTCGCGGATTTCGGCCATAAAA registered a binding signal of 0.685 ± 0.148 absorbance.

In turn, AAAAAAGGTTTAGCCCATGCCTGTGCAAAA showed a binding signal of 0.645 ± 0.12 absorbance.

In the case of AAAAAAACGGTGTCATAGTATTAGTGAAAA, the binding signal is 0.585 ± 0.134 absorbance.

Regarding AAAAAATTTCTCCTTCTTTGTTCTTCAAAA, the binding signal turned out to be 0.66 ± 0.141 absorbance.

As for AAAAAATTTGTACTTTAAGTTTACATAAAA, the binding signal is 0.56 ± 0.0849 absorbance.

Take AAAAAATCGTAAATGCCCATAGCCGTAAAA: the binding signal was 0.555 ± 0.106 absorbance.

Sequence AAAAAATGGATCTTTACTTTAGGCCAAAAA yielded a binding signal of 0.92 ± 0.424 absorbance.

The sequence AAAAAATGTCGGCTGTTAGGATATCGAAAA returned a binding signal of 0.625 ± 0.0495 absorbance.

Turning to AAAAAATTGCCGTCATAATTGTGGTAAAAA, the binding signal came out at 0.59 ± 0.0849 absorbance.

As for AAAAAACTGACCGTCAGCGCCCACGCAAAA, the binding signal is 1.45 ± 0.424 absorbance.

In turn, AAAAAAGGGTCGCTGTGAGCTCATGAAAAA showed a binding signal of 0.575 ± 0.12 absorbance.

In turn, AAAAAATCGCGAACGTACGTCCGCGGAAAA registered a binding signal of 0.51 ± 0.113 absorbance.

In turn, AAAAAATTAGTCCTGATTCAATCTTCAAAA registered a binding signal of 0.755 ± 0.106 absorbance.

On to AAAAAACACAGCATTAGGCTATCGGTAAAA, for which the binding signal was 0.655 ± 0.134 absorbance.

Consider AAAAAACCGTATGTATATCTATATGTAAAA, for which the binding signal amounted to 0.42 ± 0.113 absorbance.

AAAAAATCATCTCTATGTTATTGTTGAAAA yielded a binding signal of 0.58 ± 0.113 absorbance.

AAAAAATGTGGTTACGGCCTCGATGAAAAA showed a binding signal of 0.565 ± 0.106 absorbance.

AAAAAACGGTCGCGATCGTTAATGATAAAA registered a binding signal of 0.75 ± 0.17 absorbance.

Consider AAAAAACTCGTACATCTATCGCTACGAAAA, for which the binding signal turned out to be 0.54 ± 0.0849 absorbance.

Turning to AAAAAACTACGTATATTCAGGCCCTAAAAA, the binding signal was found to be 0.68 ± 0.113 absorbance.

AAAAAACCGACCTGCACGTCGCTGCTAAAA: the binding signal was 0.505 ± 0.106 absorbance.

Regarding AAAAAATCCTTTTCTCTTTCTGTTTCAAAA, the binding signal came to 0.575 ± 0.12 absorbance.

Sequence AAAAAAAGTAGTTACTGCGAAAGTCTAAAA registered a binding signal of 0.675 ± 0.0778 absorbance.
